From PubChem BioAssay (EPA / NIEHS) come the findings set out here.

Activity calls are given as the source filed them. How the source made its calls: active means hit-call score of the fitted dose curve at least 0.9, where 1 is the maximum; inactive means score below 0.9.

Read-out in this assay: Interleukin-8 (IL8), CXCL8 (gene 3576)
In words: BSK_SAg_IL8: BioMAP Diversity Plus: SAg Assay for Interleukin-8 (IL8) Biomarker Activity (AID 2283094). Conditions: primary human HUVEC with PBMC; actives raise or lower the signal. The procedure: BSK_SAg is a cell-based, multiplexed-readout assay that uses umbilical vein endothelium and peripheral blood mononuclear cells, a human vascular primary cell co-culture, with measurements taken at 24 hours after chemical dosing in a 96-well plate.BSK_SAg_IL8 is an assay component measured in the BSK_SAg assay. It measures IL-8 antibody related to regulation of gene expression using ELISA technology.Data from the assay component BSK_SAg_IL8 was analyzed into 1 assay endpoint. This assay endpoint, BSK_SAg_IL8, was analyzed with bidirectional fitting relative to DMSO as the negative control and baseline of activity. Using a type of binding reporter, gain or loss-of-signal activity can be used to understand changes in the signaling as they relate to the gene CXCL8. Furthermore, this assay endpoint can be referred to as a primary readout, because this assay has produced multiple assay endpoints where this one serves a signaling function. To generalize the intended target to other relatable targets, this assay endpoint is annotated to the cytokine intended target family, where the subfamily is interleukins.
The levels of cell surface (or secreted, indicated by the prefix "s") biomarker endpoints were measured by ELISA. Overt cytotoxicity to cells in confluent adherent cultures (all systems other than the BT system) was assessed by measuring total protein levels using sulforhodamine B (SRB) staining in parallel cultures at the time of biomarker measurements, indicated as SRB endpoints. For proliferation assays for adherent cell types, individual cell types are cultured at sub-confluence and relative cell numbers quantified by SRB staining at time points optimized for each system (48 h: 3C and CASM3C systems; 72 h: BT and HDF3CGF systems; 96 h: SAg system). SRB was performed by staining cells with 0.1% SRB after fixation with 10% TCA and reading wells at 560 nm.Viability and proliferation of PBMC (T cells) was quantified by Alamar Blue reduction for the SAg and BT systems. For PBMC viability (referred to as PBMC Cytotoxicity within the assay endpoint names), cells were plated (75,000/well in a 96-well plate) and then chemical samples added for 1 h before addition of activators, SEB and TSST-1 (20 ng/mL final concentration each). Cells were incubated for 90 h. Then, Alamar Blue (20 uL/well) (Invitrogen, Cat DAL1100) was added for 6 h, and the plates were read with a fluorescence microplate reader at 546/580 nm (excitation/emission). For PBMC proliferation, cells were plated and activated as above but incubated for only 16 h prior to addition of Alamar Blue. Plates were read after 6 h.
`COCC(C)N(C(=O)CCl)c1c(C)csc1C` (stereo not given): the outcome was inactive. Still for that read-out and setting: the same measure for `CNC(=O)Oc1cccc2ccccc12`: “inactive”; for `CCC(C)n1c(=O)[nH]c(C)c(Br)c1=O` (stereo not given): “inactive”; for `CC(C)Oc1cccc(NC(=O)c2ccccc2C(F)(F)F)c1`: “inactive”. As a reminder, the AC50 is the midpoint of the concentration-response curve, whichever way the signal moves. Regarding `Cc1c(COC(=O)[C@@H]2[C@H](/C=C(\Cl)C(F)(F)F)C2(C)C)cccc1-c1ccccc1`, the AC50 was 9.35 µM (active). As for `CCOP(=S)(OCC)Oc1nc(Cl)n(C(C)C)n1`, the outcome was inactive. Turning to `CC1(C)C(C=C(Cl)Cl)C1C(=O)OC(C#N)c1cccc(Oc2ccccc2)c1` (stereo not given), the result was inactive. As for `Nc1c(Cl)c(Cl)nc(C(=O)O)c1Cl`, the outcome was inactive. The same measure, in the same setting: to `CCOC(=O)C(C)OC(=O)c1cc(Oc2ccc(C(F)(F)F)cc2Cl)ccc1[N+](=O)[O-]` (stereo not given) belongs “inactive”. On the same count and under the same terms, the same measure for `C=C(C)CN(CC)c1c([N+](=O)[O-])cc(C(F)(F)F)cc1[N+](=O)[O-]`: “inactive”; for `O=C(Nc1ccccc1-c1ccc(Cl)cc1)c1cccnc1Cl`: “inactive”.

`O=c1n(Cl)c(=O)n(Cl)c(=O)n1Cl`: the outcome was inactive. Take `COC(=O)NC(=S)Nc1ccccc1NC(=S)NC(=O)OC`: the AC50 was 25.1 µM (active). With `Clc1nc(Cl)nc(Nc2ccccc2Cl)n1`, the result was inactive. Regarding `CC1(C)CCC(=Cc2ccc(Cl)cc2)C1(O)Cn1cncn1` (stereo not given), the result was inactive. With `N#CN=C1SCCN1Cc1ccc(Cl)nc1`, the result was inactive. On the same count and under the same terms, the same measure for `Nc1c(Cl)c(F)nc(OCC(=O)O)c1Cl`: “inactive”. On the same count and under the same terms, the same measure for `CCOc1nc(F)cc2nc(S(=O)(=O)Nc3c(Cl)cccc3Cl)nn12`: “inactive”.

As to `CC(C)N1C(=O)N(c2ccccc2)CSC1=NC(C)(C)C`, the AC50 was 26.3 µM (active). As to `C=CCOC(=O)C(C)(C)OC(=O)c1cc(-n2c(=O)cc(C(F)(F)F)n(C)c2=O)ccc1Cl`, the result was inactive. Consider `CN=C=S`, for which the AC50 was 11.7 µM (active). In the case of `CCN(CC)C(=O)C(C)Oc1cccc2ccccc12` (stereo not given), the result was inactive. For `Nc1cnn(-c2ccccc2)c(=O)c1Cl`, the outcome was inactive. With `COP(=S)(OC)SCn1nnc2ccccc2c1=O`, the result was inactive. Still for that read-out and setting: to `Cc1cnc(C2=NC(C)(C(C)C)C(=O)N2)c(C(=O)O)c1` (stereo not given) belongs “inactive”. Turning to `CCN(CC)c1nc(C)cc(OP(=S)(OC)OC)n1`, the AC50 is 14.1 µM (active). Take `N#Cc1c[nH]cc1-c1cccc2c1OC(F)(F)O2`: the AC50 was 27.4 µM (active).

In the case of `CCNP(=S)(OC)O/C(C)=C/C(=O)OC(C)C` (stereo not given), the result was inactive. With `COc1ccc(-c2ccccc2)cc1NNC(=O)OC(C)C`, the outcome was inactive. Still for that read-out and setting: to `CC(C)(C)C(=O)C(Oc1ccc(Cl)cc1)n1cncn1` (stereo not given) belongs “inactive”. Still for that read-out and setting: to `COc1cc(OC)nc(NC(=O)NS(=O)(=O)c2ncccc2OCC(F)(F)F)n1` belongs “inactive”. `CC1(C)C(C(=O)OC(C#N)c2cccc(Oc3ccccc3)c2)C1(C)C` (stereo not given): the AC50 is 26.8 µM (active). The same measure, in the same setting: to `CCCCOCN(C(=O)CCl)c1c(CC)cccc1CC` belongs 31 µM (active); to `CO/N=C(/C1=NOCCO1)c1ccccc1Oc1ncnc(Oc2ccccc2Cl)c1F`, 11 µM (active). Turning to `CCCC(=NOCC)C1=C(O)CC(CC(C)SCC)CC1=O` (stereo not given), the result was inactive. Same read-out and setting: the same measure for `CC(C)N1C(=O)c2ccccc2NS1(=O)=O`: “inactive”; for `Clc1cccc(C(Cl)(Cl)Cl)n1`: “inactive”; for `CC(C)Nc1nc(Cl)nc(NC(C)C)n1`: “inactive”.

As to `CCCCC(C#N)(Cn1cncn1)c1ccc(Cl)cc1` (stereo not given), the outcome was inactive. Consider `COC(=O)N(C(=O)N1CO[C@@]2(C(=O)OC)Cc3cc(Cl)ccc3C2=N1)c1ccc(OC(F)(F)F)cc1`, for which the AC50 is 5.25 µM (active).
